Cruzain noTriton: inhibitors of Trypanosoma cruzi cruzain without detergent | purified cruzain, Z-FR-AMC fluorescence, no detergent | AID 1476 | Potency, µM, without a hit: max response, negative = inhibition, actives largely listed as inhibitors | 200,000 tested, 2.3% active | P25779;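 also: plate controls were enzyme without inhibitor for no effect and buffer without enzyme for full effect; nearly all actives have a fitted effect of over 40% in size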
Target sequence (P25779 123-467 limits assumed): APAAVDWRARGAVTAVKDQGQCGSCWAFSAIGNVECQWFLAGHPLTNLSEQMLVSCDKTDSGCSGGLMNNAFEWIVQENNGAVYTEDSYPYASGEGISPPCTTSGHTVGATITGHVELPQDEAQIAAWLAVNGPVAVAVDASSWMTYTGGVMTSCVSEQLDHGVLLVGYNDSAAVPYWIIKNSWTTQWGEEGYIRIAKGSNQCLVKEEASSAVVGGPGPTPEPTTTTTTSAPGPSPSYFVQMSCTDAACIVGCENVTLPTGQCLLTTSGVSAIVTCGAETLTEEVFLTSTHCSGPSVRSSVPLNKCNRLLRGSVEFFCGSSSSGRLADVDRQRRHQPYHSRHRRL
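Purified cruzain at 1.5 nM, pre-incubated 15 min with compound at room temperature in 100 mM sodium acetate pH 5.5, 5 mM DTT, 0.00005% Triton X-100. Reaction started with 2 uM Z-FR-AMC; AMC fluorescence increase over 60 s gives rate.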
Cruzain inh Det: blocks cruzain activity in presence of Triton detergent. AID 1478. purified cruzain, Z-FR-AMC fluorescence, 0.01% Triton. Potency, µM, for the others: max response, negative = inhibition, usual class: inhibitors. 200,000 tested, 0.43% active;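 also: plate controls were neutral wells for no effect and buffer without enzyme for full effect; nearly all actives have a fitted effect of over 40% in size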
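Read-out: AMC fluorescence (360 nm excitation, 450 nm emission), four reads over 2 min, first-to-third difference used. Conditions: cruzain 1.5 nM, Z-FR-AMC 2 uM, pH 5.5 acetate, 5 mM DTT, 0.01% Triton X-100.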
Active calls of the source: *; ? = inconclusive. Shown are actives, neighbours in structure and some others; about 2.4% of the full set was active somewhere. Calls follow the shape of the dose curve; as a rule, active = well fitted curve in the direction sought with a large enough effect; inconclusive = small, poorly fitted or top-dose-only effect, or another doubt; inactive = no such curve, though single readings can be large; an effect the other way counts as inactive or inconclusive. Potency is read from the fitted curve at half-maximal effect.

SMILES	Cruzain noTriton	Cruzain inh Det
CCOC(=O)c1c(C)oc2nc(C)nc(NCC3CCN(Cc4ccc(F)cc4)CC3)c12	-7%	4%
Cc1ccc(N(CC(=O)NCc2ccc(OC(C)C)cc2)S(=O)(=O)N(C)C)cc1	9%	2%
Cc1ccc(N2CCN(S(=O)(=O)c3ccc(F)c(C(=O)Nc4ccc(Cl)cc4Cl)c3)CC2C)cc1 (stereo not drawn)	-9%	1%
COc1cc(OC)c(/C=N/NC(N)=S)cc1Br	0.25µM*	0.18µM*
CCOC(=O)CSc1nc2sc(C)c(C)c2c(=O)n1N	-9%	-1%
N#Cc1c(Sc2ncc(C(F)(F)F)cc2Cl)nsc1C/C=N\OCc1ccccc1Br	7.9µM*	-15%
COc1ccc(/C=C2/C(=O)N(Cc3ccccc3)N=C2C)cc1	1%	0%
COc1ccc(-c2noc(CSc3nc4ccccc4c(=O)n3-c3ccc(C)cc3)n2)cc1	16µM*	5%
O=C(CNC(=O)C1CCCCC1)Nc1ccccc1	-11%	-2%
COC(=O)N1[C@H]2CC[C@@]3(C)CC(=O)C[C@]1(C)C3c1ccccc12	-5%	3%
CCc1ccc(S(=O)(=O)c2nnn3c2nc(NC2CCCCCC2)c2sccc23)cc1	-7%	0%
Cc1ccccc1CN1C(=O)c2ccccc2Sc2ccc(C(=O)NCc3ccccc3)cc21	32µM*	1%
Nc1nnc(-c2ccc(F)cc2)s1	16%	-3%
N#Cc1c(Oc2ccc3ccccc3c2)sc(C(=O)c2ccccc2)c1N	25µM*	4%
O=S(=O)(NCc1ccccc1)c1ccc(S(=O)(=O)N2CCCCC2)cc1	?	3%
CN(C)S(=O)(=O)c1ccc2c(c1)N(CC(=O)N1CCN(c3cccc(Cl)c3)CC1)CCS2	2%	-2%
COc1cccc(-c2nn(-c3ccccc3)cc2C(=O)O)c1	-1%	4%
COc1ccc(/C=C/C(=O)Oc2cccc(/C=N/NC(=O)COc3c(C)cccc3C)c2)cc1	16µM*	7%
COc1cc(C(=O)OCc2cc(=O)n3ccsc3n2)cc(OC)c1OC	1%	-1%
Cc1ccn2c(=O)cc(CSc3nnc(C)s3)nc2c1	-3%	-3%
O=c1c2nncn2ccn1-c1ccc(F)c(F)c1	16%	-3%
c1ccc(Oc2nc(NC3CCCCC3)c3[nH]cnc3n2)cc1	2%	0%
C[C@H]1C(c2ccccc2)=NN(c2ccccc2)[C@@H]1CO	-27%	2%
COc1cccc(-c2cc(C(=O)Nc3ccc(Br)c(C)c3)[nH]n2)c1	13µM*	-1%
O=C(NC1CCCCC1)c1ccc2c(c1)N(Cc1ccccc1Cl)C(=O)c1ccccc1S2	10µM*	2%
SMILES	Cruzain noTriton	Cruzain inh Det
Cc1ccccc1OCCn1cc(/C=C(\C#N)C(=O)NCc2ccco2)c2ccccc21	-15%	1%
Cc1cc(C(=O)COC(=O)Cc2n[nH]c(=O)c3ccccc23)c(C)n1-c1ccc2c(c1)OCCO2	16µM*	-4%
ONC(=Nc1ccc(Cl)cc1)c1ccc(Cl)cc1	-6%	-7%
CS(=O)(=O)N1CCC2(CC1)CN(C(c1ccccc1)c1ccccc1)C2	-10%	2%
C#CCOCCOCCOCCNc1nc(N2CCN(C(=O)Cn3cc(CCCN=C(N)N)nn3)CC2)nc(N2CCN(C(=O)[C@H](C(C)C)n3cc(CCO)nn3)CC2)n1	6%	0%
O=C(c1csnn1)N1CCC2(CC1)CN(c1ccccn1)C2	1%	-7%
O=C(NCc1ccccc1)C(=O)Nc1c2c(nn1-c1ccc(F)cc1)CSC2	20µM*	-1%
O=C(NC(=S)Nc1ccc(N2CCOCC2)c(Cl)c1)c1sc2ccccc2c1Cl	?	-5%
Cc1ccc(C2C(/C=C3/SC(=S)NC3=O)=C(c3cccs3)Oc3ccccc32)cc1 (stereo not drawn)	7.9µM*	-2%
COc1cccc(N2CC(NC(=O)CCCc3ccccc3)CC2=O)c1 (stereo not drawn)	7%	-2%
COc1ccccc1NC(=O)CSc1nc2nccnc2c(=O)n1CCc1c[nH]c2ccccc12	4%	-3%
Cc1ccc2nc(NNC(=O)c3ccc(S(=O)(=O)N4CCc5ccccc5C4)cc3)sc2c1	25µM*	4%
Cc1ccccc1N1CC(c2nnc(NC(=O)c3ccco3)s2)CC1=O (stereo not drawn)	-4%	-8%
COc1ccc(CNC(=O)CCc2c(C)c3cc4c(C)c(C)oc4cc3oc2=O)cc1OC	-4%	-1%
O=C(COc1ccc(-c2nnco2)cc1)NCc1ccccc1Cl	18%	-4%
Cc1ccc2c(c1)c1c3n2CCN(C(=O)CN2CCN(C)CC2)C3CCC1 (stereo not drawn)	-10%	-3%
COc1ccc([N+](=O)[O-])cc1NC(=O)CSc1nncn1-c1ccccc1	-12%	-5%
Cn1cc(/C=N/n2cnc3scc(-c4ccc(Cl)cc4)c3c2=O)c2ccccc21	25µM*	-4%
Cc1ccc(CNC(=O)c2c(-c3ccccc3Cl)noc2C)o1	-7%	1%
CC(C)OC(=O)[C@@H]1CC[C@H](C)[C@@H](CCCCO)O1	-4%	0%
Cc1cccc(CCNC(=O)CN(c2ccc(C(C)C)cc2)S(=O)(=O)c2c(C)nn(C)c2C)c1	?	-3%
O=C(Nc1cnn(Cc2ccc(Cl)cc2Cl)c1)c1noc2c1CCc1ccccc1-2	7.9µM*	-6%
COc1ccc(-n2c(=S)[nH]c3cc(C(=O)Nc4ccc(OC)c(OC)c4)ccc3c2=O)cc1	-2%	3%
COc1ccc(NC(=O)C2=C(C)Nc3nc(SCc4ccccc4C)nn3C2c2ccc(Br)cc2)cc1 (stereo not drawn)	-10%	-1%
N#CC1=C2SCN(Cc3ccco3)CN2C(=O)CC1c1c(F)cccc1Cl (stereo not drawn)	20µM*	?
SMILES	Cruzain noTriton	Cruzain inh Det
O=C(Nc1nnc(CCS(=O)(=O)c2ccc3ccccc3c2)s1)c1ccc([N+](=O)[O-])cc1	13µM*	-1%
CCC(=O)N1c2ccc(S(=O)(=O)CCC(=O)NCc3ccc(OC)cc3)cc2CC1C (stereo not drawn)	7%	-1%
C=CCn1c(O)c(C2=c3ccccc3=NC2=O)s/c1=N/c1nccs1	8%	-5%
Cc1ccc(NC(=O)C(C)OC(=O)c2ccc(NS(=O)(=O)c3ccc(F)c(F)c3)cc2)cc1 (stereo not drawn)	-23%	-10%
CCOC(=O)c1c(NC(=O)C2=C(C)NC(=S)NC2c2ccc(F)cc2)sc(C)c1C (stereo not drawn)	16µM*	-6%
Cc1ccc(NC(=O)c2cccc(NC(=O)/C=C/c3ccco3)c2)cc1C	-10%	-9%
CC(C)S(=O)(=O)c1oc(-c2cccs2)nc1S(=O)(=O)c1ccc(F)cc1	-2%	-10%
CN1/C(=C\C(=O)COC(=O)CNC(=O)c2ccccc2F)C(C)(C)c2ccccc21	20µM*	22µM*
ClC1=C(Cl)C2(Cl)C3C4C=CC(C4)C3C1(Cl)C2(Cl)Cl (stereo not drawn)	8%	7%
N#Cc1c(SCc2ccccc2)sc(C(=O)c2ccccc2)c1N	1%	-5%
CC1=C(C(=O)Nc2ccc(C)cc2C)C(c2ccc(O)cc2)n2nc(SCC(=O)c3ccc(C)cc3)nc2N1 (stereo not drawn)	12%	1%
CC(=O)c1ccc(NC(=O)C(C)OC(=O)c2ccc(NS(=O)(=O)c3ccc(F)c(F)c3)cc2)cc1 (stereo not drawn)	16µM*	-7%
CCOc1ccc(CNC(=O)C2CCN(S(=O)(=O)N3CCCCC3)CC2)cc1	1%	0%
OC[C@@H]1[C@@H](c2ccc(F)cc2)C(c2cccc(Cl)c2)=NN1c1ccccc1	32µM*	0%
